PglD DTNB: C. jejuni PglD acetyltransferase inhibitors, primary screen, biochemical, DTNB colorimetric, single point. UDP-N-acetylbacillosamine N-acetyltransferase PglD (Campylobacter jejuni). purified PglD enzyme, DTNB colorimetric CoA detection. inhibition, % at 12.5 µM. 0.098% of 360,000 active; in the data active means inhibition above about 16%, passing the limit was not always enough; inconclusive means no clear call, values can overlap the other calls
Glyco luc inh: increase of ERlucT glycosylation luciferase signal, primary screen, N-linked glycosylation inhibitor project, D54 ERlucT cells, luminescence, set 2; D54 ERlucT glycosylation luciferase reporter, 24 h; percent of 100 nM tunicamycin response; reporter increase, % at 12.5 µM; 0.23% of 360,000 active; AID 588692, 2011;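 active means mean luciferase reporter signal, scaled so untreated is 0 and the glycosylation-blocking control 100, at or above a set limit in every replicate; inconclusive means mean reaches the limit but not every replicate does; inactive means mean below the limit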;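 further: luciferase carries N-glycosylation sites so blocking glycosylation raises the light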
DENV2 CPE: inhibitors of DENV2 cytopathic effect, primary screen, cell-based, plate reader, single concentration. DENV2-infected cells, cytopathic effect rescue. CPE inhibition, % at 9.99 µM. 1.7% of 350,000 active. AID 651640, 2012; in the data active means CPE inhibition above about 20%, passing the limit was not always enough; inconclusive means no clear call, values can overlap the other calls; tested in BHK-21 cells
Rtt109 Vps75: inhibitors of C. albicans Rtt109/Vps75 HAT, primary screen, biochemical, ThioGlo CoA-SH fluorescence, plate reader | Histone acetyltransferase RTT109 (Candida albicans (strain SC5314 / ATCC MYA-2876)), … | purified Rtt109/Vps75, 4 h | inhibition, % at 34.9 µM | 0.16% of 330,000 active;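 active means inhibition of at least 50% in every replicate; inconclusive means best replicate reaches 50% inhibition but some replicates fall short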
Target sequence (Q5AAJ8 whole entry, looked up): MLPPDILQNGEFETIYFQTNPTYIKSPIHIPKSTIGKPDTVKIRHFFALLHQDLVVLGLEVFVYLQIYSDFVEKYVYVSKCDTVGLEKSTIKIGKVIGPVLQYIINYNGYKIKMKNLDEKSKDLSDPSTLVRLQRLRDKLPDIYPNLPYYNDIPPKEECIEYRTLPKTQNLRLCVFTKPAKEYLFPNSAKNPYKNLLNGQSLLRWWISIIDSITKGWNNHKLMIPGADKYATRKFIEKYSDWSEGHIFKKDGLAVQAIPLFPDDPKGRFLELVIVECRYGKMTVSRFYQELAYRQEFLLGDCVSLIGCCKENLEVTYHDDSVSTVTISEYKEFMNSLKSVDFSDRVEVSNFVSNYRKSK
A number is an active result; i = inactive; ? = inconclusive; nt = not tested or not shown; ! = not active in a repeat. This is one part of a sample in which hits are shown more often than they occur.

SMILES	PglD DTNB	Glyco luc inh	DENV2 CPE	Rtt109 Vps75
CO[C@H]1CN(C)C(=O)c2ccc(NS(=O)(=O)c3cccc(F)c3)cc2OC[C@@H](C)N(Cc2cc(F)ccc2F)C[C@H]1C	i	nt	49	nt
CN1C(=O)c2cc(NC(=O)c3cccs3)ccc2OC[C@H]2O[C@H](CC(=O)NCCN3CCCCC3)CC[C@H]21	i	nt	i	nt
COc1ccc(S(=O)(=O)N2CCC(C(=O)NCCC(=O)NCc3ccncc3)CC2)cc1	i	i	i	i
COc1ccccc1N=CC1=C(O)CC(c2ccccc2)CC1=O (centres undefined)	i	28	i	i
OC1(c2ccc(Cl)cc2)CCN(Cc2c[nH]c3ccccc23)CC1	i	i	56	i
CC(C)(C)OC(=O)N1CCC(NC(=O)c2nc[nH]c2C(=O)NC2CCN(C(=O)OC(C)(C)C)CC2)CC1	i	i	i	i
COc1ccc(S(=O)(=O)Nc2cccc3c2O[C@H](CN(C)S(=O)(=O)c2cn(C)cn2)[C@@H](C)CN([C@@H](C)CO)C3=O)cc1	i	nt	i	nt
CCN(CC(=O)Nc1c(F)cccc1F)C(=O)c1ccc(C(=O)c2ccccc2)cc1	nt	i	i	i
C[C@@H]1CCCCO[C@H](CN(C)C(=O)C2CCCCC2)[C@@H](C)CN([C@@H](C)CO)C(=O)c2cc(NC(=O)Nc3ccc(F)cc3)ccc2O1	i	nt	47	nt
O=C(C[C@@H]1CC[C@@H]2[C@H](COC[C@H](O)CN2C(=O)c2ccc3c(c2)OCO3)O1)NCCN1CCCC1	nt	nt	31	nt
CCCNC(=O)Nc1ccc2c(c1)C(=O)N(C)C[C@H](OC)[C@@H](C)CN(C(=O)CC)[C@H](C)CO2	i	nt	nt	nt
Cc1ccc(NC(=O)c2cc(-c3cc(Cl)ccc3C)n[nH]2)cc1NS(C)(=O)=O	i	i	27	nt
Cc1ccc(N2C(S)=C(C#N)C(=O)NC2c2cccs2)cc1 (centres undefined)	nt	i	i	?
Cc1cc(C)c(C)c(OC(=O)c2sc(Cl)nc2C)c1	nt	38	nt	i
CN(C(=O)CCc1nc(-c2ccccc2F)no1)c1ccccc1	nt	i	i	55
CCCNC(=O)[C@H]1[C@H](CO)[C@H]2Cn3c(ccc(-c4ccncc4)c3=O)[C@@H]1N2C(=O)CC1CC1	i	nt	i	nt
COc1ccc(CC(NC(C)=O)C(=O)NC2CCN(c3nc(C)cc(C)c3C#N)CC2)cc1 (centres undefined)	nt	i	i	53
Cc1noc(C)c1NC(=O)Nc1cccc2c1O[C@@H](CN(C)C(=O)Nc1ccc3c(c1)OCO3)[C@H](C)CN([C@H](C)CO)C2=O	i	nt	i	nt
Cc1ccc(S(=O)(=O)N2CCCCC2)cc1NC(=O)c1ccc2ccccc2n1	nt	i	i	i
c1ccc(-c2nc(-n3ccnc3)nc(-n3ccnc3)n2)cc1	nt	27	nt	i
COc1ccccc1CCNS(=O)(=O)CCNC(=O)c1ccc2c(c1)OCO2	i	i	40	i
Nc1nc(-c2ccc([N+](=O)[O-])cc2)cc(=O)[nH]1	i	i	133	i
CN1C(=O)c2cc(NC(=O)c3ccc(F)c(F)c3)ccc2OC[C@H]2O[C@@H](CC(=O)N3CCOCC3)CC[C@H]21	i	nt	i	nt
Cc1ccccc1S(=O)(=O)NCC[C@@H]1CC[C@@H](NC(=O)C2CCCC2)[C@@H](CO)O1	i	nt	i	nt
C[C@@H]1CN([C@@H](C)CO)S(=O)(=O)c2ccc(-c3ccccc3F)cc2O[C@H]1CN(C)C(=O)C1CC1	i	nt	i	nt
SMILES	PglD DTNB	Glyco luc inh	DENV2 CPE	Rtt109 Vps75
N#Cc1c(-c2ccccc2)nc(SCC(=O)N(c2ccccc2)c2ccccc2)[nH]c1=O	i	i	i	i
CCCN1C[C@@H](C)[C@@H](OC)CN(C)C(=O)c2cc(NC(=O)NC3CCCC3)ccc2OC[C@H]1C	nt	nt	i	nt
COc1ccccc1NC(=O)CN1CCOCC1	i	i	75	i
Cc1c(Cl)cnc(NC(=O)COC(=O)Cc2coc3ccc4ccccc4c23)c1Cl	i	i	86	i
COc1ccc2c3c([nH]c2c1)[C@@H](CO)N(C(=O)c1ccccc1)CC31CCN(C)CC1	nt	nt	31	nt
C[C@H]1CN([C@@H](C)CO)C(=O)CCCn2cc(nn2)CO[C@@H]1CN(C)Cc1cccc(C(=O)O)c1	i	nt	24	nt
CNC[C@H]1OCCCC[C@@H](C)Oc2ccc(N(C)C)cc2C(=O)N([C@@H](C)CO)C[C@H]1C	i	nt	i	nt
C[C@@H]1CCCCO[C@H](CN(C)C(=O)CCC(F)(F)F)[C@H](C)CN([C@@H](C)CO)C(=O)c2cc(NC(=O)Nc3ccc4c(c3)OCO4)ccc2O1	i	nt	26	nt
O=C(C[C@H]1CC[C@H]2[C@@H](COC[C@@H](O)CN2S(=O)(=O)c2ccccc2)O1)NCCN1CCCC1	nt	nt	i	nt
O=C([C@H]1[C@H](CO)[C@H]2Cn3c(cccc3=O)[C@@H]1N2CC1CCCCC1)N1CCOCC1	i	nt	63	nt
COc1ccc2c3c([nH]c2c1)[C@@H](CO)N(C(=O)c1cccnc1)CC31CCN(Cc2ccccc2)CC1	nt	nt	i	nt
C[C@H]1CCCCO[C@H](CN(C)C(=O)C2CCCCC2)[C@@H](C)CN([C@@H](C)CO)C(=O)c2cc(NC(=O)Nc3ccccc3)ccc2O1	i	nt	i	nt
C[C@H]1CN([C@@H](C)CO)C(=O)c2cc(C#CC3CCCCC3)cnc2O[C@H]1CN(C)C(=O)Nc1ccccc1	i	nt	i	nt
COc1ccc(CN(C)C[C@@H]2Oc3ccc(NS(C)(=O)=O)cc3CC(=O)N([C@H](C)CO)C[C@H]2C)cc1	i	nt	i	nt
N#C[C@H]1[C@@H](c2ccccc2C2=CCCC2)[C@@H](CO)N1C(=O)C1CCC1	nt	nt	37	nt
C[C@H]1CN([C@@H](C)CO)C(=O)Cc2cc(NS(=O)(=O)c3ccc(F)cc3)ccc2O[C@H]1CN(C)C(=O)Nc1ccc(F)cc1	i	nt	i	nt
C[C@@H]1CN([C@@H](C)CO)C(=O)c2cc(NS(=O)(=O)c3cccs3)ccc2O[C@@H](C)CCCCO[C@@H]1CN(C)C	i	nt	20	nt
Cc1noc(C)c1NC(=O)Nc1cccc2c1O[C@H](CN(C)S(=O)(=O)c1cn(C)cn1)[C@@H](C)CN([C@H](C)CO)C2=O	i	i	i	i
C/C=C/c1ccc(C2[C@@H]3CN(C(=O)Nc4ccc5c(c4)OCO5)C[C@H]2N3)cc1 (some centres undefined)	nt	nt	27!	nt
COc1ccc(S(=O)(=O)N(C)C[C@@H]2Oc3ccc(NC(=O)Nc4ccc(C(F)(F)F)cc4)cc3CC(=O)N([C@H](C)CO)C[C@@H]2C)cc1	i	nt	i	nt
COc1cccc(CN(C)C(=O)CN2C(=O)NC3(CCCc4ccccc43)C2=O)c1 (centres undefined)	i	i	73	i
O=C(c1ccc(S(=O)(=O)Nc2ccccc2Cl)cc1)N1CCOCC1	i	i	nt	i
